KB-3-1 tox – KB-3-1 parental cell cytotoxicity; Potency, µM (top dose mostly 46.1 µM), usual class: cytotoxic; 1.4% of 400,000 active; KB-3-1 viability, CellTiter-Glo ATP luminescence, 72 h; note: % is set by controls: 0 for no effect and ±100 for the full control effect; nearly all actives have a fitted effect of over 60% in size
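KB-3-1 cells, DMEM (no phenol red) + 10% FBS; compound by pin transfer, 72 h, 37 °C. Readout: CellTiter-Glo luminescence after 10 min. Data normalized, curve-fitted.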
KB-V1 cytotox – kills drug-selected multidrug resistant KB-V1 cells. KB-V1 MDR cells viability, CellTiter-Glo, 72 h. Potency, µM (series often up to 46.1 µM), actives largely listed as cytotoxic. 3.4% of 400,000 active; note: % is set by controls: 0 for no effect and ±100 for the full control effect; nearly all actives have a fitted effect of over 60% in size
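KB-V1 cells (P-gp-expressing MDR subline of KB-3-1) in phenol-red-free DMEM with 10% FBS were exposed to library compounds over a concentration series for 72 h at 37 degrees C. Viability read by CellTiter-Glo luminescence; concentration-effect curves fitted after normalization.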
RORg inh – blocks mouse ROR gamma transcriptional activity | Drosophila S2 Gal4-RORgamma UAS-luciferase reporter, 20 h | 5.4% of 310,000 active | AID 2551 | P51450 | Potency, µM (series often up to 53.6 µM), without a hit: at the top dose activity change, negative = inhibition, most hits filed as inhibitors; note: % is set by controls: 0 for no effect and ±100 for the full control effect; nearly all actives have a fitted effect of over 60% in size
Target sequence (P51450 whole entry, looked up, the tested form may be a part): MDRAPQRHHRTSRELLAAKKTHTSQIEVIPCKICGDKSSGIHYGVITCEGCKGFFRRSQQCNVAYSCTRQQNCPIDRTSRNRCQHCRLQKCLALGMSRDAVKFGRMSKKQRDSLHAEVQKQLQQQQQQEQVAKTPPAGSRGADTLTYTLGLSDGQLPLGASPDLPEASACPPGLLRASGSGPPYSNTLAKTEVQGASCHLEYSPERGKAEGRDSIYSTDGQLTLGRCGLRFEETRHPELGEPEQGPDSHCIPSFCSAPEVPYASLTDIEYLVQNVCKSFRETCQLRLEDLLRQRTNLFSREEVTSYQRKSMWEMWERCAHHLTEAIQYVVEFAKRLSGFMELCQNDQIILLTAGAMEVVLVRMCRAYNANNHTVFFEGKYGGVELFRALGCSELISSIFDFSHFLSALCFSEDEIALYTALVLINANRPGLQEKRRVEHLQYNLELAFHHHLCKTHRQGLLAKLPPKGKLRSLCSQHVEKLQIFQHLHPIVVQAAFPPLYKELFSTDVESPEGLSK
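Read-out: Photinus luciferase luminescence; inhibitors lower reporter signal. Insect Schneider cells with Gal4-ROR gamma fusion under metallothionein promoter, UAS reporter; 700 uM final copper sulfate induction, 20 hr, ambient temperature.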
SW480 rereplic – DNA re-replication induction in SW480 cells | SW480 DNA re-replication, Hoechst DNA content imaging, 48 h | Potency, µM (titrated, usually from 46.1 µM), for the others: at the highest dose re-replication activation, actives largely listed as activators | 1.8% of 340,000 active | AID 624297; note: % of control where 0% means no effect; nearly all actives have a fitted effect of over 55% in size
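Treated cells incubate 48 hr (37 C, 5% CO2), are stained 40 min with Hoechst, and nuclear fluorescence is enumerated; a rise in nuclei with high DNA signal marks re-replication.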
VP16 counter – inhibits Gal4-VP16 luciferase reporter, ROR gamma counter-screen; Drosophila S2 Gal4-VP16 UAS-luciferase, luminescence, 20 h; Potency, µM (doses to about 53.6 µM), for the others: at the top dose activity, negative = inhibition, most hits filed as inhibitors; 3.5% of 310,000 active; AID 2546;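 note: Gal4-VP16 expression switched on by copper sulfate through the metallothionein promoter; % is set by controls: 0 for no effect and ±100 for the full control effect; nearly all actives have a fitted effect of over 50% in size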
MCF10A rereplic – induces DNA re-replication in MCF 10a normal breast cells. 2.9% of 350,000 active. Potency, µM (top dose mostly 46.1 µM), for inactives: at the top dose activity, positive = re-replication, actives largely listed as activators. MCF 10A DNA re-replication, Hoechst nuclear intensity, 48 h; note: % of control where 0% means no effect; nearly all actives have a fitted effect of over 50% in size
Numbers without * were called inactive; i = inactive; ? = inconclusive; / = no result shown; [ ] = remark or other dose. This is a sample that favours compounds with a hit; in the whole collection about 10% have one here. Calls come from the whole dose curve; as a rule, active = well fitted curve in the direction sought with a large enough effect; inconclusive = small, poorly fitted or top-dose-only effect, or another doubt; inactive = no such curve, though single readings can be large; an effect the other way counts as inactive or inconclusive. Potency is the fitted concentration of half-maximal effect.

SMILES	KB-3-1 tox	KB-V1 cytotox	RORg inh	SW480 rereplic	VP16 counter	MCF10A rereplic
NC(=O)Cc1nc(-c2ccc(F)cc2)cs1	i	i	-31%	-9%	2%	-1%
C/C(=N\NC(=S)Nc1c(C)cccc1C)c1ccc(O)cc1	i	i	8.9µM*	-2%	?	5%
Cn1c(C(=O)OCC(=O)NCc2ccc(F)cc2)cc2occc21	i	i	/	-1%	/	2.9µM*
Cc1c(C)c2cc(Cl)c(OCC(=O)NCCCn3ccnc3)cc2oc1=O	i	i	-15%	-4%	-7%	-30%
Cc1cccc(NC(=S)N/N=C/c2cccc(O)c2)c1C	3.3µM*	6.5µM*	4.5µM*	7.3µM*	14µM*	?
Cc1cccc(N=CC=C2OC(C)(C)C(C)(C)O2)c1	i	i	13%	21µM*	?	?
Cc1c2cnn(CC(=O)N3CCN(c4ccccc4)CC3)c(=O)c2c(C)n1Cc1ccccc1Cl	i	i	/	/	/	/
COc1ccc(/C=C/c2cc(OC)cc(=O)o2)cc1	/	/	43%	/	-27%	/
CC(C)(C)c1cc[n+](/C(C(=S)Nc2ccccc2F)=C(/[O-])c2ccc3c(c2)OCCO3)cc1	i	i	10µM*	9%	-10%	-1%
CSc1ccc(CNC(=O)c2ccccc2NC(=O)c2nsc3ccccc23)cc1	i	i	/	/	/	/
CCn1ccc2cc(S(=O)(=O)N3CCC(C(=O)NCCc4ccccc4Cl)CC3)ccc21	i	i	/	/	/	/
CCc1noc(C)c1C(=O)Nc1ccc(C)c(S(=O)(=O)N2CCCCCC2)c1	i	7.3µM*	/	14%	/	11%
CCOC(=O)Nc1ccc(Oc2ccccc2)cc1	i	i	?	0%	11%	8%
COc1ccc(/C=N/NC(=O)c2[nH]c3ccc(Br)cc3c2-c2ccccc2)cc1	0.82µM*	1µM*	10µM*	1.2µM*	11µM*	0.21µM*
CC1(C)CC(=O)c2cc(C(=O)Nc3cccc4ccccc34)c(=O)[nH]c2C1	i	i	/	/	/	/
Cc1ccc2cc3c(N)c(C(=O)N4CC(=O)Nc5ccccc54)sc3nc2c1	/	/	?	/	-8%	/
CC1CCN(CC(=O)Nc2ccc(S(=O)(=O)N3CCCCC3)cc2)CC1	i	i	-1%	12%	-8%	2.3µM*
Cc1cc(C)c2nc(Nc3nc(CSc4nc5ccccc5[nH]4)cc(=O)[nH]3)nc(C)c2c1	i	i	/	-11%	/	2%
COc1ccc(Cl)cc1NC(=O)CN1Cc2ccccc2C1=O	?	5.2µM*	/	/	/	/
COc1ccc(/C=N/NC(=O)c2ccncc2)cc1OC	i	?	-23%	1%	-13%	2%
Cc1ccn2c(NC3CCCC3)c(-c3cccs3)nc2c1	i	?	10µM*	?	-29%	?
O=C(Nc1ccc(F)cc1)NC1(C(=O)NCc2ccco2)CCCCC1	i	i	?	0%	-3%	17%
O=C(COc1ccc2ccccc2c1)Nc1ccncc1	i	i	?	-1%	13µM*	-1%
CCCCN(C=O)c1c(CC)nc2ccc(C(=O)NCCCN3CCCC3=O)cn12	i	i	/	/	/	/
COc1cc(/C=C/c2nc3ccccc3c(=O)[nH]2)cc(Cl)c1O	i	i	9%	3%	-4%	-7%
SMILES	KB-3-1 tox	KB-V1 cytotox	RORg inh	SW480 rereplic	VP16 counter	MCF10A rereplic
O=c1c2c3c(sc2nc(NCCO)n1Cc1ccco1)CCCCC3	i	i	?	-2%	0%	?
Oc1c(C(c2ccc(Cl)cc2)N2CCOCC2)sc2nc(-c3ccco3)nn12 (centres undefined)	i	i	/	/	/	/
O=C(O)CCCNC(=O)OCc1ccccc1	i	i	?	-2%	6.3µM*	-1%
CC(C)(N=NC(C)(C)C(=N)N)C(=N)N	/	/	-11%	/	-14%	/
CCOCCn1cnc2sc(C(=O)Nc3ccccc3C(=O)OC)c(C)c2c1=O	i	i	/	/	/	/
Cc1ccc(S(=O)(=O)N2CCCCC2)cc1NC(=O)c1ccncc1	i	i	/	2%	/	2%
Clc1ccc(-c2cn(-c3nc4ccccc4s3)nn2)cc1	i	i	/	/	/	/
Cc1ccc(/C=N/NC(=O)c2cccc([N+](=O)[O-])c2)o1	i	i	-22%[10 µM]	-100%	?	-2%
O=C(Nc1nc2ccccc2s1)C1CCCO1 (centres undefined)	i	i	-3%	0%	-22%	-3%
COC(=O)c1ccc(CN2CCc3ccc(NC(=O)c4ccncc4)cc3C2)cc1	?	13µM*	35%	-4%	-9%	?
CCOCCCn1c(=N)c(C(N)=S)cc2c(=O)n3cccc(C)c3nc21	?	16µM*	-105%	?	14µM*	?
FC(F)(F)c1cc(-c2ccccc2)nc(NC2CCCC2)n1	i	i	26%	12%	-1%	7.3µM*
CCCN=C(C)c1c(-c2ccccc2)[nH]n(-c2nc3ccccc3s2)c1=O	i	8.2µM*	2.5µM*	11%	-25%	27%
O=C(CSc1nc2c([nH]c3ccccc32)c(=O)n1-c1cccc(Cl)c1)N1CCc2ccccc21	i	i	/	/	/	/
Cc1ccc(C(=O)Sc2cccccc2=O)cc1	?	2.6µM*	1.8µM*	?	2.2µM*	2.1µM*
COc1ccc2oc(=Nc3ccccc3)c(-c3nc4ccccc4[nH]3)cc2c1	i	?	10µM*	-71%	?	?

Assay outcomes as filed in PubChem.
